Among the data in PubChem BioAssay (EPA / NIEHS) are outcome and AC50 values, retold here.

A short description of assay [1]: ACEA_AR_agonist_AUC_viability: ACEA Biosciences xCELLigence Real-Time Cell Analysis on Androgen Receptor Agonism for Viability (AID 2283775).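 For AC50: viability read 80 hours after compound addition.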 The procedure, abridged: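 Read-out is area under the impedance curve at 80 h post-dose in 22Rv1 cells, with DMSO as baseline and signal loss taken as reduced viability. Compounds ran in duplicate from 100 uM final.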
Assay [2] is described as follows: ACEA_AR_antagonist_AUC_viability: ACEA Biosciences xCELLigence Real-Time Cell Analysis on Androgen Receptor Antagonism for Viability (AID 2283776).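 Note: 22Rv1 human prostate cancer cells growing on impedance electrode plates; area under impedance growth curve at 80 h after dosing as viability; hits lower the growth signal relative to DMSO meaning cytotoxicity.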 The essentials: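 Viability endpoint from label-free cell-index monitoring: 22Rv1 cultures treated with an eight-point 1:4 dilution series starting at 100 uM final, AUC at 80 h fitted against DMSO.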

Structures are written as SMILES. Where “and” joins values, the source holds several entries; their conditions need not be identical. Equal entries are not always repeated. Records with an inconclusive call do not appear. Calls of active or inactive are those of the source. Rule for the calls: active = hit-call score of the fitted dose curve at least 0.9, where 1 is the maximum; inconclusive = response in the unintended direction; inactive = score below 0.9.

Consider `CN(C)N=O`, for which the result in assay [1] and in assay [2] was inactive. As for `c1cc[c]([Hg][c]2ccccc2)cc1`, the AC50 (commonly the midpoint of the concentration-response curve, whichever way the signal moves) in assay [1] is 26.6 µM (active); in assay [2] it was 16.6 µM (active). With `O=S(=O)(c1ccc(Cl)cc1)c1ccc(Cl)cc1`, the compound was called inactive in assay [1] and in assay [2]. Consider `ClC(Cl)=C(Cl)C(Cl)=C(Cl)Cl`, for which the result in assay [2] was inactive. Still for that read-out and setting: under `CC(=O)c1cc(C(C)(C)C)cc2c1CCC2(C)C` stands “inactive”.

In the case of `COc1cc(-c2ccc(N)c(OC)c2)ccc1N`, the AC50 in assay [1] was 27.1 µM (active); in assay [2], 18.4 µM (active) and 22.3 µM (active). Take `CCN1CCC2(CC1)COc1cc3c(cc12)N(C(=O)c1ccc(-c2ccc(-c4nnc(C)o4)cc2C)cc1)CC3`: the half-maximal activity concentration (AC50) in assay [1] is 9.92 µM (active); in assay [2], 10.4 µM (active). Take `O=C(O)C(F)(F)C(F)(F)C(F)(F)C(F)(F)C(F)(F)C(F)(F)C(F)(F)C(F)(F)C(F)(F)C(F)(F)F`: the AC50 in assay [1] was 36 µM (active). Further, the result in assay [2] was inactive.

For the compound `CCC(=O)C(CC(C)N(C)C)(c1ccccc1)c1ccccc1` (stereo unspecified), the values for the half-maximal activity concentration (AC50) in assay [1] and in assay [2] were 22.3 µM (active) and 32.9 µM (active), respectively. `C=CC#N`: the outcome in assay [2] was inactive.

As for `[O-][Cl+2]([O-])O`, the compound was classed as inactive in assay [1] and in assay [2].

As to `CNC`, in assay [2], the result was inactive. On to `COc1ccc(C=O)cc1`, for which the call in assay [1] and in assay [2] was inactive.

Take `C[C@@H]1C[C@@H]([C@H](O)CC2CC(=O)NC(=O)C2)C(=O)[C@@H](C)C1`: the figures for the AC50 in assay [1] and in assay [2] were 2.1 µM (active) and 1.35 µM (active), respectively. Take `Cl/C=C/Cl`: the outcome in assay [1] and in assay [2] was inactive. Consider `COC(=O)c1sccc1S(=O)(=O)NC(=O)Nc1nc(C)nc(OC)n1`, for which the outcome in assay [2] was inactive. Turning to `N#CN=C(N)N`, the call in assay [1] and in assay [2] was inactive.

As for `O=C(O)C(Cl)(Cl)Cl`, in assay [2], the compound was classed as inactive. On to `C=C(C)C(=O)[O][Sn]([CH2]CCC)([CH2]CCC)[CH2]CCC`, for which the AC50 was 1.43 µM (active) in assay [1] and 1.35 µM (active) in assay [2]. Turning to `Cl/C=C\C[N+]12CN3CN(CN(C3)C1)C2`, the call in assay [1] and in assay [2] was inactive. Take `O=C(NCO)NCO`: the outcome in assay [1] and in assay [2] was inactive. Consider `Oc1ccc(-c2ccccc2)cc1`, for which, in assay [1], the outcome was inactive. Besides, the AC50 in assay [2] was 1.1 µM (active). For the compound `C1CCC(NC2CCCCC2)CC1`, in assay [2], the compound was classed as inactive. On the same count and under the same terms, under `Clc1nc(Cl)nc(Cl)n1` stands “inactive”. On to `CCC[CH2][Sn]([CH2]CCC)([CH2]CCC)[O]C(=O)c1ccccc1`, for which the AC50 was 4.45 µM (active) in assay [1] and 1.06 µM (active) in assay [2]. With `C=CCc1ccc(OC)cc1`, the compound was classed as inactive in assay [1] and in assay [2]. As for `O=[N+]([O-])c1ccc(O)c([N+](=O)[O-])c1`, the AC50 in assay [1] and in assay [2] was 50 µM (active) in each case.
